Vif imaging – HIV Vif self-association inhibitors, primary screen, imaging, HEK293T, single point | HEK293T cells, Vif self-association by quenched fluorescence, 24 h | inhibition, % at 7.49 µM | 0.35% of 340,000 active | AID 602346, 2012; in the data active = inhibition above about 50%, passing the limit was not always enough; inconclusive = no clear call, values can overlap the other calls; inactive = below about 31%
Myeloid diff 2 – induction of myeloid progenitor differentiation, primary screen, cell-based, flow cytometry, MLPCN library; calls only at 10 µM; AID 624256, 2012; ER-HoxA9 myeloid progenitors, lysozyme-GFP differentiation; 1% of 360,000 active;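 active = normalized GFP-positive differentiation at or above the plate's own cutoff, the solvent-only control mean plus 3 SD; inconclusive = no clear call, values can overlap the other calls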;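 note: cells exposed to compound for four days before flow analysis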
ABCB6 inh MLPCN – ABCB6 transporter inhibitors, primary screen, K562-ABCB6 cells, flow cytometry, MLPCN library; ATP-binding cassette sub-family B member 6 (Homo sapiens), Q9NP58; K562-ABCB6 porphyrin accumulation, 1 h; stronger effect = lower value; fluorescence ratio to DMSO, % at 10 µM; 0.19% of 360,000 active;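 active = fluorescence ratio to DMSO below 75%, the collection mean minus 3 SD; inconclusive = too few cells collected in the well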;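 note: signal is porphyrin accumulated inside mitochondria; lower ratio means ABCB6 inhibition with less porphyrin fluorescence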
Glyco luc inh – increase of ERlucT glycosylation luciferase signal, primary screen, N-linked glycosylation inhibitor project, D54 ERlucT cells, luminescence, set 2; reporter increase, % at 12.5 µM; 0.23% of 360,000 active; D54 ERlucT glycosylation luciferase reporter, 24 h; percent of 100 nM tunicamycin response;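 active = mean luciferase reporter signal, scaled so untreated is 0 and the glycosylation-blocking control 100, at or above a set limit in every replicate; inconclusive = mean reaches the limit but not every replicate does; inactive = mean below the limit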;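 note: luciferase carries N-glycosylation sites so blocking glycosylation raises the light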
RAD54 branch – inhibitors of human RAD54 branch migration, primary screen, biochemical, fluorescence, single point; DNA repair and recombination protein RAD54-like (Homo sapiens), Q92698; RAD54 Holliday junction branch migration, FAM/BHQ fluorescence; inhibition, % at 10.4 µM; 0.14% of 360,000 active;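 active = mean normalized replicate activity at least 40 and at least half of replicates scoring 40 or more; inconclusive = only one of the two criteria met; inactive = mean below 40 and under half of replicates reaching 40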;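 note: inhibitors cause a drop in the FAM fluorescence signal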
Target sequence (Q92698 whole entry, looked up): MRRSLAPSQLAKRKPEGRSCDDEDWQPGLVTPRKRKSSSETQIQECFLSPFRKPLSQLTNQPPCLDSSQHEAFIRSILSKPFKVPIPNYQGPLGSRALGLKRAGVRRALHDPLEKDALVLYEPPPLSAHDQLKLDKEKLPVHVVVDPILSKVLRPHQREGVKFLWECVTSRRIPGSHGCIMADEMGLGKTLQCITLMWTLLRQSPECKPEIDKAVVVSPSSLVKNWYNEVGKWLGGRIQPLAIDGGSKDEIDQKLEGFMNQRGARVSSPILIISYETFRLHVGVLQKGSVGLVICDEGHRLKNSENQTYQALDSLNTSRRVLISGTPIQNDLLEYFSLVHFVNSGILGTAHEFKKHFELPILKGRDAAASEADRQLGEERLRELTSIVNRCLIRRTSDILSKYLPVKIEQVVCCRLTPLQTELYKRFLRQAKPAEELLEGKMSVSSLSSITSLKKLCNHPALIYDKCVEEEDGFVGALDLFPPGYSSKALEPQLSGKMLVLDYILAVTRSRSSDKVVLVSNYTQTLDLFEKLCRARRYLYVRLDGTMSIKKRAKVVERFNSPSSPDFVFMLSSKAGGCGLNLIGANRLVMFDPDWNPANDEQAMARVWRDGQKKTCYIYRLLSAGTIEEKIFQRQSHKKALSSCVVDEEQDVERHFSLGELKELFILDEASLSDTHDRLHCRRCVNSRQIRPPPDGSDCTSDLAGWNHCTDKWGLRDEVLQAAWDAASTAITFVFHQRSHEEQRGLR
Of the large screens only hits and unclear results are named; the others gave an inactive call. The list is not random: actives were taken first. Their share in the collection is about 1.6%.

COc1ccccc1NC(=O)CCC(=O)c1ccc(-c2ccccc2)cc1	Myeloid diff 2 active (no result: RAD54 branch)
CN1CCC(N(C)C(=O)c2cc(-c3ccc(F)cc3)nc3ccccc23)CC1	none
C[C@@H]1CCCCO[C@@H](CN(C)C(=O)c2ccccc2)[C@@H](C)CN([C@@H](C)CO)C(=O)c2cc(NC(=O)Nc3ccccc3)ccc2O1	none (no result: Vif imaging, Myeloid diff 2, ABCB6 inh MLPCN, Glyco luc inh)
O=C(COC(=O)C1CCC1)Nc1ccccc1Sc1ccccc1	none
Cc1ccc(Cn2cccc(-c3nc4ccccc4s3)c2=O)cc1	none (no result: RAD54 branch)
CCCCN(CCCC)C(=O)CSc1nnc(-c2cc(OC)c(OC)c(OC)c2)o1	none
CCc1nc(Sc2nnnn2-c2ccccc2)c2c3c(sc2n1)CCCC3	none (no result: RAD54 branch)
COC(=O)[C@]1(Cc2ccccc2)N=C(c2ccc(OCCCO)cc2)O[C@@H]1c1ccccc1N=[N+]=[N-]	none (no result: Vif imaging, Myeloid diff 2, ABCB6 inh MLPCN, Glyco luc inh)
CC(CCC(=O)O)C1CCC2C3CCC4C[C@H](O)CCC4(C)C3CC(=O)C12C (stereo partly specified)	Vif imaging 53
N#C/C(=C\c1ccc(-c2ccccc2)cc1)c1nc(-c2ccco2)cs1	none (no result: RAD54 branch)
O=C(NCC[C@H]1CC[C@@H](NS(=O)(=O)c2cccc(F)c2)[C@H](CO)O1)Nc1cc(F)ccc1F	none (no result: Vif imaging, Myeloid diff 2, ABCB6 inh MLPCN, Glyco luc inh)
CC1CCCC(NC(=O)CCN2C(=O)COc3ccccc32)C1C (stereo unspecified)	Vif imaging 50.2
CC1CCN(S(=O)(=O)c2ccc(Cl)s2)CC1	none
CN1C(=O)C(C)(C)c2cc(S(=O)(=O)N3CCN(c4ccc(F)cc4)CC3)ccc21	none (no result: RAD54 branch)
NC(=O)C1=C[C@@H](c2csc3ccccc23)C[C@@H](OCCCCO)O1	Myeloid diff 2 active
CN(c1ccc(C(=O)NCc2ccc3c(c2)OCO3)cc1)S(C)(=O)=O	none
O=C(C[C@H]1C=C[C@H](NC(=O)Nc2ccc(F)cc2)[C@@H](CO)O1)NCCN1CCCC1	none (no result: Vif imaging, Myeloid diff 2, ABCB6 inh MLPCN, Glyco luc inh)
COc1ccc(C)cc1Nc1n[n+](-c2ccccc2)c(-c2cc([N+](=O)[O-])cc(OC)c2O)s1	Myeloid diff 2 active
CC1=N/C(=C\c2ccc(OC(C)C)cc2)C(=O)N1c1ccc(C(=O)O)cc1	Myeloid diff 2 active (no result: RAD54 branch)
O=C(/C=C/c1ccc2ccccc2n1)c1cc(Br)ccc1O	Myeloid diff 2 active (no result: RAD54 branch)
CC1N(C)c2cccc3cccc(c23)N1C	Myeloid diff 2 active
COc1ccccc1/C=C1/SC(=S)N(C(C)C(=O)NC2C=CS(=O)(=O)C2)C1=O (stereo unspecified)	Vif imaging 55.2
O=C(COC(=O)c1c(F)cccc1F)Nc1ccccc1OC(F)F	Vif imaging 50.6
COC(=O)C1C2CC3c4[nH]c5cc(OC)ccc5c4CCN3CC2CC(OC2CCCCO2)C1OC (stereo unspecified)	Myeloid diff 2 active (no result: Vif imaging)
COc1ccc(S(=O)(=O)N(C)C[C@@H]2OCCCC[C@@H](C)Oc3ccc(NS(=O)(=O)c4ccc(F)cc4)cc3C(=O)N([C@@H](C)CO)C[C@H]2C)cc1	none (no result: Vif imaging, Myeloid diff 2, ABCB6 inh MLPCN, Glyco luc inh)
O=C(CCCCCCC(=O)Nc1ccccc1)NO	Vif imaging 152, Myeloid diff 2 inconclusive, Glyco luc inh 858
Cc1cc(C)c2sc(NC(=O)c3ccc([N+](=O)[O-])o3)nc2c1	Myeloid diff 2 inconclusive, Glyco luc inh 44.0
COc1cccc(/C=C(/C#N)c2ccc(F)cc2)c1OCc1cccc(C(=O)O)c1	none
CC[C@]12C(=O)N(C)C[C@H]([C@@H]3C(=O)N(Cc4ccccc4)C(=O)[C@@H]31)N2C(=O)c1ccccc1	Myeloid diff 2 active
COc1cccc(-c2csc(N3CCN(C(=O)Nc4ccc(F)cc4)CC3)n2)c1	none
CCCOc1ccc(F)cc1-c1cc(C(=O)Nc2ccc(C(C)C)cc2)[nH]n1	Glyco luc inh 55.3
O=C(NC1CCCCC1)c1ccc([N+](=O)[O-])o1	Myeloid diff 2 active, Glyco luc inh 41.0
Nc1c(N(CCC2=CCCCC2)C(=O)COc2ccc(F)cc2)c(=O)[nH]c(=O)n1Cc1ccccc1	Glyco luc inh 55.5
CCN(CC)CCC(=O)Nc1cccc2c1C(=O)c1ccccc1C2=O	Myeloid diff 2 inconclusive, Glyco luc inh 110, RAD54 branch 95 (no result: Vif imaging)
CCN(CC)CCNC(=O)C12CC3CC(CC(C3)C1)C2	Myeloid diff 2 active
Cn1c(=O)n(C)c2cc(S(=O)(=O)Nc3ccccc3)ccc21	none (no result: RAD54 branch)
Cc1ccc(-n2nc3c(N4CCC(C(=O)NCCc5cccs5)CC4)nnc(C)c3c2C)cc1	Vif imaging 51 (no result: Myeloid diff 2)
COc1ccc(CC(=O)OCC(=O)Nc2ccc(N3CCOCC3)cc2)cc1	Vif imaging 80.7 (no result: RAD54 branch)
C[C@H]1CN([C@@H](C)CO)C(=O)c2cc(Br)cnc2O[C@H]1CN(C)C(=O)C1CCOCC1	none (no result: Vif imaging, Myeloid diff 2, ABCB6 inh MLPCN, Glyco luc inh)
CC1=CC(C)(C)n2c(O)c(N=NC(N)=S)c3c(C)ccc1c32	Myeloid diff 2 active
C=CCCCOc1ccc(C(=O)O)cc1	Vif imaging 58
COc1ccccc1Nc1ncnc2c1cnn2-c1cccc(C)c1	none
CCCN1CCN(CCCNC(=O)c2cc3c(=O)oc4ccc(C)cc4c3s2)CC1	none
CNC(=O)c1cc(C(=O)c2ccc(C(F)(F)F)cc2)c[nH]1	Myeloid diff 2 active
C[C@@H]1CN([C@@H](C)CO)C(=O)c2cc(-c3ccc(F)cc3)cnc2O[C@H]1CN(C)C(=O)Cc1ccccc1	none (no result: Vif imaging, Myeloid diff 2, ABCB6 inh MLPCN, Glyco luc inh)
Nc1ccc2c3c(cccc13)CC2	Myeloid diff 2 active
CCC(=O)N1C[C@H](O)COC[C@@H]2O[C@H](CC(=O)NCc3cc(F)cc(F)c3)CC[C@H]21	none (no result: Vif imaging, Myeloid diff 2, ABCB6 inh MLPCN, Glyco luc inh)
COCCNC(=O)c1cccc(NC(=O)C2=C(C)OCCS2)c1	none (no result: Myeloid diff 2)
Cc1c(C(=O)NCc2cccnc2)sc2ncn(CC(=O)N3CCCCC3C)c(=O)c12 (stereo unspecified)	none (no result: Vif imaging, RAD54 branch)
CC1CN(S(=O)(=O)c2ccc(C(=O)Nc3nnc(-c4ccco4)o3)cc2)CC(C)O1 (stereo unspecified)	none (no result: RAD54 branch)
COc1ccc2c(c1)OC[C@H]1[C@H]2N2C(=O)c3ccc(C)cc3NC(=O)[C@@]2(C)[C@H]1c1ccccc1	Glyco luc inh 48
O=C(CSc1ncnc2nc[nH]c12)N1CCN(c2ccccc2)CC1	Vif imaging inconclusive, Myeloid diff 2 active
C[C@@H]1CCCCO[C@H](CN(C)C(=O)NC2CCCCC2)[C@H](C)CN([C@@H](C)CO)C(=O)c2cc(NS(=O)(=O)c3ccccc3)ccc2O1	none (no result: Vif imaging, Myeloid diff 2, ABCB6 inh MLPCN, Glyco luc inh)
CC1CN(c2nc3ccccc3nc2SCC(=O)Nc2cccc(C(F)(F)F)c2)CC(C)O1 (stereo unspecified)	Myeloid diff 2 active
O=C(Nc1ccnn1C1CCN(Cc2ccc3nonc3c2)CC1)c1cccc(F)c1	none
CN(C)C(=O)c1cccc(-c2ccc3c(c2)[C@@H]2[C@@H](CCN2C(=O)c2cccnc2)[C@@H](CO)N3)c1	none (no result: Vif imaging, Myeloid diff 2, ABCB6 inh MLPCN, Glyco luc inh)
O=C(Nc1ccc2c(c1)[C@H]1C[C@H](CC(=O)N3CCOCC3)O[C@H](CO)[C@H]1O2)c1ccc2c(c1)OCO2	none (no result: Vif imaging, Myeloid diff 2, ABCB6 inh MLPCN, Glyco luc inh)

Bioassay records (PubChem)
